Values joined by “and” are separate entries in the source; they are usually repeats but may differ in a detail not shown here. Equal values may be shown once. Records with an inconclusive call do not appear. Active and inactive are the calls of the source. Unless noted, calls come from the whole dose curve; as a rule, active = well fitted curve in the direction sought with a large enough effect; inconclusive = small, poorly fitted or top-dose-only effect, or another doubt; inactive = no such curve, though single readings can be large; an effect the other way counts as inactive or inconclusive.
Tests used:
[1] = target: Arylsulfatase A (Homo sapiens) (UniProt P15289); experiment: qHTS screen for enhancers of Arylsulfatase A (ASA1): LOPAC Validation Assay (AID 720538); note: potency is the fitted concentration of half-maximal effect
Method in brief: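 SV40-transformed fibroblasts from an MLD patient (ASA-I179S) were treated with compound for 48 h at 37 C. They were then lysed with 0.5 mM pNCS substrate (final) for 14 h at room temperature and stopped with NaOH; signal read by fluorescence (Ex 525/Em 598 nm), with increase denoting enhanced activity.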

[2] = qHTS for compounds that reverse cellular toxicity of Amyloid beta (A-beta) peptide in yeast: LOPAC Validation Assay (AID 720559); details: Potency: rescue of growth toxicity; note: potency is the fitted concentration of half-maximal effect
Method in brief: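 Yeast expressing toxic A-beta grown with pinned compounds at 30 C for 48 hr. Growth measured as absorbance at 600 nm; data normalized to DMSO and to an equimolar FeCl3/clioquinol mixture as positive control.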

[3] = qHTS for Activators of Parkin Expression: LOPAC Validation Assay (NLuc Reporter) (AID 720572)
Method in brief: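 Compound effects on Parkin promoter activity were measured as NanoLuc luminescence after 24 h at 37 C. The neuronal reporter line also carried FLuc, which was read first. LOPAC compounds were tested at 7 concentrations, with normalization to DMSO (0%) and positive control (100%).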

[4] = qHTS for Activators of Parkin Expression: LOPAC Validation Assay (FLuc Reporter) (AID 720573; note: potency is the fitted concentration of half-maximal effect)
Method in brief: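 Neuronal cell line stably expressing FLuc/NLuc coincidence reporter under the Parkin promoter, 1,500 cells/well, dosed 24 h after seeding in 7-point series for 24 h at 37 C. FLuc luminescence read; normalized to DMSO and positive control (100%).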

[5] = target: T1, Hexokinase-4 (Homo sapiens) + Glucokinase regulatory protein (Homo sapiens) (UniProt P35557+Q14397); experiment: qHTS assay for inhibitors of recombinant human GCK-GKRP interaction: Diaphorase-coupled assay (AID 743205)
Method in brief: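 Compounds pre-incubated 20 min with substrate, then 10 nM GST-GCK with 10 nM FLAG-GKRP added. GCK activity coupled via G6PDH and diaphorase to resorufin (5 mM glucose, 0.4 mM ATP, 0.15 mM NADP+, pH 7.6), read kinetically over 30 minutes at Ex 525/Em 590 nm.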

[6] = target: T1, Hexokinase-4 (Homo sapiens) + Glucokinase regulatory protein (Homo sapiens); experiment: qHTS assay for inhibitors of recombinant human GCK-GKRP interaction: ADP-Glo assay (AID 743206); note: potency is the fitted concentration of half-maximal effect
Method in brief: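 Pin-transferred compounds meet a 15 nM GST-GCK/15 nM FLAG-GKRP/2 uM S6P mix (dispense concentrations). ATP is then added to 0.4 mM final with 5 mM glucose, and the reaction runs 60 min at room temperature. ADP is quantified luminescently.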

[7] = qHTS Assay for Identifying Gametocytocidal Compounds (AID 743244); note: potency is the fitted concentration of half-maximal effect;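 for max response: % is set by controls: 0 for no effect and ±100 for the full control effect; actives lower the fluorescent signal which means gametocytes are killed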; details: P. falciparum 3D7 stage III-V gametocytes, alamarBlue, 72 h; max response: stronger effect = lower value
Method in brief: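 Compounds are pinned into medium, gametocytes (stage III–V, 3D7, 20,000 cells/well) added, and plates held 72 h at 37 °C in 5% CO2. AlamarBlue follows for 24 h before fluorescence reading.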

[8] = target: T1, Hexokinase-4 (Homo sapiens) + Glucokinase regulatory protein (Homo sapiens); experiment: qHTS assay for inhibitors of recombinant human GCK-GKRP interaction: HTRF assay (AID 743207);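 note: 0% = DMSO with GCK present and -100% = DMSO wells lacking GCK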
Method in brief: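 HTRF binding of 5 nM GST-GCK and 5 nM FLAG-GKRP with 2 uM S6P in pH 7.1 Hepes buffer (MgCl2, KCl, DTT, Tween 20, BSA). Anti-FLAG XL665 and anti-GST donor added, 60 min at room temperature; 665/615 nm read, normalized to with- and without-GCK controls.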

[9] = qHTS profiling of the MIPE4 collection as inhibitors of Plasmodium falciparum (3D7) proliferation (AID 743344; call rule not given here;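 note: scaled between DMSO vehicle wells and 0.29 µM artemisinin as full inhibition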); details: P. falciparum 3D7 in erythrocytes, SYBR Green DNA fluorescence, 72 h; at 28.5 µM (top of the series)
Method in brief: (§1)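 Parasite DNA was quantified by SYBR Green I fluorescence (ex 485, em 535 nm) after overnight lysis in saponin/Triton buffer at room temperature. Cultures at 0.3% parasitemia and 2.5% hematocrit were first exposed to compound for 72 h at 37 C; signals were normalised to artemisinin (0.29 uM) and vehicle wells.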

[10] = qHTS profiling of the MIPE4 collection as inhibitors of Plasmodium falciparum (DD2) proliferation (AID 743345; call rule not given here); details: P. falciparum Dd2 in erythrocytes, SYBR Green DNA, 72 h; at 28.5 µM (top of the series)
Method in brief: as §1

[11] = qHTS profiling of the MIPE4 collection as inhibitors of Plasmodium falciparum (DD2) proliferation (Rep 2) (AID 743346; call rule not given here); details: P. falciparum Dd2 in erythrocytes, SYBR Green DNA, 72 h; at 28.5 µM (top of the series)
Method in brief: as §1

[12] = qHTS profiling of the MIPE4 collection as inhibitors of Plasmodium falciparum (HB3) proliferation (AID 743347; call rule not given here;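 note: plate controls were DMSO vehicle wells for no effect and artemisinin wells for full effect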); details: P. falciparum HB3 in erythrocytes, SYBR Green DNA, 72 h; at 28.5 µM (top of the series)
Method in brief: as §1

Sequence of Arylsulfatase A (Homo sapiens) (P15289 whole entry, looked up): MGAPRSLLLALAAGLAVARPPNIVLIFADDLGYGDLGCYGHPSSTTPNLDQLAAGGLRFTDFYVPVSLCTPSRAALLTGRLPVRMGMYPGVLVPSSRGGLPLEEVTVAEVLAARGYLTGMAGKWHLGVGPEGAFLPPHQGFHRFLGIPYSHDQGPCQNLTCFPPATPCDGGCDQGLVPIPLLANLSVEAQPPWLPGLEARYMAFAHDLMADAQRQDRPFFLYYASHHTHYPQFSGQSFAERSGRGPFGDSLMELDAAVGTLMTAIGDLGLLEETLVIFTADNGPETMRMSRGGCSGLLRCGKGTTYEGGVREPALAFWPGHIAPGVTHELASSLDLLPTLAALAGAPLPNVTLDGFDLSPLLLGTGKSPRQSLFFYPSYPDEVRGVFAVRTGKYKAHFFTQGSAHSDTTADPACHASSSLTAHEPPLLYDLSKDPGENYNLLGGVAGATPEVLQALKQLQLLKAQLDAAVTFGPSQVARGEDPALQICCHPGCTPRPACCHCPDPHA
T1 sequence (P35557 whole entry, looked up): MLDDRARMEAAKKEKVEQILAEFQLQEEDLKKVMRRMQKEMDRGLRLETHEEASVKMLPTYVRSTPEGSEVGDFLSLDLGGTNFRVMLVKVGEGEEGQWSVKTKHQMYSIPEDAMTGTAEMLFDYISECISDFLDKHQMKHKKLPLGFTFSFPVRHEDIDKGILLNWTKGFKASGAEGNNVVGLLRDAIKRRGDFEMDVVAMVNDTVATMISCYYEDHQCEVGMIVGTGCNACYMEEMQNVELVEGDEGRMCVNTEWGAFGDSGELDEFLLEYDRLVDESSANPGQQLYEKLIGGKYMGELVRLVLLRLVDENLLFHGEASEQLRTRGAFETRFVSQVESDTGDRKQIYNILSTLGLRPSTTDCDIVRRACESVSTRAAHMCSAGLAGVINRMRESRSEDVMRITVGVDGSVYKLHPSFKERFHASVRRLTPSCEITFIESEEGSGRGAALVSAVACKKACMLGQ
T1 sequence (Q14397 whole entry, looked up): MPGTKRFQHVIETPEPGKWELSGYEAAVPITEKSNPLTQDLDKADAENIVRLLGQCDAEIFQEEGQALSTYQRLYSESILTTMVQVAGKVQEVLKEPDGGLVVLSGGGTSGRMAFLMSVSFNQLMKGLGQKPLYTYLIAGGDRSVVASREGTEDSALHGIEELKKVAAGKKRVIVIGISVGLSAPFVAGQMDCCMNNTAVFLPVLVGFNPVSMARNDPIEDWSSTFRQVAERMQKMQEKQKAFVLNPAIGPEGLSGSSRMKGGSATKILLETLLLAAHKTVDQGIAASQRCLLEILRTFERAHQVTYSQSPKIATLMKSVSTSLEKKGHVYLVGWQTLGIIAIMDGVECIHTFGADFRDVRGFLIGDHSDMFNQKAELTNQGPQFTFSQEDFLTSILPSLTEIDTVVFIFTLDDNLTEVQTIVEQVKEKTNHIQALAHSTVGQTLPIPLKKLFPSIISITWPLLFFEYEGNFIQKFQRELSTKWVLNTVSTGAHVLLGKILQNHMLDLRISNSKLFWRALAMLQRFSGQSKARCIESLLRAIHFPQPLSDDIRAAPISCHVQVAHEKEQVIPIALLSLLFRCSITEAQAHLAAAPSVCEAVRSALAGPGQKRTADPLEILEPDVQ

N=C(N)SCCc1ccc(CCSC(=N)N)cc1
inactive: Potency [1] | Potency [2] | Potency [3] | Potency [4] | outcome [5] | Potency [6] | max response [7] 24%

Cn1c(=O)c2[nH]c(-c3ccccc3)nc2n(C)c1=O
inactive: Potency [1] | Potency [2] | Potency [4] | outcome [5] | Potency [6] | Potency [8] | max response [7] 16.2%

Nc1ncnc2c1c(I)cn2[C@@H]1C[C@H](N)[C@@H](O)[C@H]1O
inactive: Potency [1] | Potency [2] | outcome [5] | Potency [6] | Potency [8] | max response [7] 12.6%
active: Potency [4] 20.6 µM

CN1CCc2cc(O)c(O)cc2C(c2ccccc2)C1 (stereo not given)
inactive: Potency [2] | Potency [4] | outcome [5] | Potency [6]
active: Potency [1] 21.3 µM

O=C1O/C(=C/Br)CCC1c1cccc2ccccc12 (stereo not given)
inactive: Potency [1] | Potency [2] | Potency [3] | Potency [4] | outcome [5] | Potency [6] | max response [7] 7.23%

Brc1c(Br)c(Br)c2n[nH]nc2c1Br
inactive: Potency [1] | Potency [2] | Potency [4] | outcome [5] | Potency [6] | Potency [8] | max response [7] 10.7%

CSc1ccccc1N1CCN(CCCCCC(=O)NC2CCCc3ccccc32)CC1 (stereo not given)
inactive: Potency [1] | Potency [2] | Potency [3] | Potency [4] | outcome [5] | Potency [6] | max response [7] 6.9%

NCCCS(=O)(=O)O
inactive: Potency [1] | Potency [2] | Potency [3] | Potency [4] | outcome [5] | Potency [6] | max response [7] 2.49%

C=CC(=O)c1ccc(CCCCCC)cc1
inactive: Potency [1] | Potency [2] | Potency [4] | outcome [5] | Potency [6] | Potency [8] | max response [7] 6.31%

O=C1/C(=C/c2ccsc2)CC/C1=C\c1cccs1
inactive: Potency [1] | Potency [2] | Potency [3] | outcome [5] | Potency [6] | max response [7] 30.3%
active: Potency [4] 18.4 µM

Nc1nc(Cl)nc2c1ncn2[C@@H]1O[C@H](COP(=O)(O)OP(=O)(O)OP(=O)(O)O)[C@@H](O)[C@H]1O
active: Potency [2] 18.4 µM
inactive: Potency [1] | Potency [4] | outcome [5] | Potency [6]

O=C(O)c1cc(=O)c2ccccc2[nH]1
inactive: Potency [1] | Potency [2] | Potency [3] | outcome [5] | Potency [6] | Potency [8] | max response [7] -5.82%

NC(=S)NCCC[C@H](N)C(=O)O
inactive: Potency [1] | Potency [2] | Potency [4] | outcome [5] | Potency [6] | Potency [8] | max response [7] 29.7%

Cc1ccc(O)c(N=Nc2ccccc2)n1
active: Potency [7] 2.51 µM
inactive: Potency [1] | Potency [2] | Potency [3] | outcome [5] | Potency [6] | Potency [8]

O=C(c1ccc(Cl)cc1)N1CCN(c2ccc([N+](=O)[O-])c3ncccc23)CC1
inactive: Potency [1] | Potency [2] | Potency [4] | outcome [5] | Potency [6] | Potency [8] | max response [7] -0.851%

CC(C)ON([C@@H](C(=O)NO)C(C)C)S(=O)(=O)c1ccc(-c2ccccc2)cc1
inactive: Potency [1] | Potency [2] | Potency [4] | outcome [5] | Potency [6]

CCOC(=O)N1CCN(/[N+]([O-])=N/Oc2ccc([N+](=O)[O-])cc2[N+](=O)[O-])CC1
inactive: Potency [1] | Potency [2] | Potency [4] | outcome [5] | Potency [6] | Potency [8]

COc1ccccc1N1CCN(CCCCNS(=O)(=O)c2cccc3c(N(C)C)cccc23)CC1
inactive: Potency [1] | Potency [2] | Potency [4] | outcome [5] | Potency [6] | Potency [8] | max response [7] 10.4%

O=c1[nH]c2cc(Cl)c(Cl)cc2[nH]c1=O
inactive: Potency [1] | Potency [2] | Potency [3] | outcome [5] | Potency [6] | Potency [8]

CN(C)C(N)=NCCC[C@H](N)C(=O)O
inactive: Potency [1] | Potency [2] | Potency [4] | outcome [5] | Potency [6] | Potency [8] | max response [7] -2.52%

Cc1ccc(S(=O)(=O)/C=C/C#N)cc1
inactive: Potency [1] | Potency [2] | Potency [3] | Potency [4] | outcome [5] | Potency [6]
active: Potency [7] 3.55 µM

CCc1c(C(=O)NCCc2ccc(N3CCCCC3)cc2)[nH]c2ccc(Cl)cc12
inactive: Potency [1] | Potency [2] | Potency [3] | Potency [4] | outcome [5] | Potency [6] | max response [7] 11.6%

O=C(c1ccc(OCCCc2cnc[nH]2)cc1)C1CC1
inactive: Potency [1] | Potency [2] | Potency [3] | outcome [5] | Potency [6] | max response [7] 42%

C#CCN1C(C)=C(C(=O)OC)C(c2cccc([N+](=O)[O-])c2)C(C(=O)OCC)=C1C (stereo not given)
inactive: Potency [1] | Potency [2] | Potency [4] | outcome [5] | Potency [6] | Potency [8]

COc1cc(SC)ccc1C(=O)N1CCC(Cc2ccccc2)CC1
inactive: Potency [1] | Potency [2] | Potency [4] | outcome [5] | Potency [6]

O=C1NC(=O)/C(=C/c2ccc(-c3ccc(F)cc3O)o2)S1
inactive: Potency [1] | Potency [2] | Potency [3] | outcome [5] | Potency [6] | Potency [8] | max response [7] -4.42%

CN1CCc2cc(NC(=O)Nc3cccnc3)ccc21
inactive: Potency [1] | Potency [2] | Potency [3] | outcome [5] | Potency [6]

O=[N+]([O-])c1ccc(CSc2ncnc3c2ncn3[C@@H]2O[C@H](CO)[C@@H](O)[C@H]2O)cc1
inactive: Potency [1] | Potency [2] | Potency [4] | outcome [5] | Potency [6] | Potency [8] | max response [7] 17.7%

C[C@@H](CN1CCC(Cc2ccccc2)CC1)[C@@H](O)c1ccc(O)cc1
inactive: Potency [1] | Potency [2] | Potency [4] | outcome [5] | Potency [6] | Potency [8] | max response [7] 31%

CCCCCCCCCCCCCCCC(=O)NCC(COP(=O)([O-])OCC[N+](C)(C)C)OCC (stereo not given)
inactive: Potency [1] | Potency [2] | Potency [4] | outcome [5] | Potency [6] | Potency [8]

O=C(O)c1cc([N+](=O)[O-])ccc1NCCCc1ccccc1
inactive: Potency [1] | Potency [2] | Potency [4] | outcome [5] | Potency [6] | Potency [8] | max response [7] 5.5%

O=C(c1cc(O)c(O)c([N+](=O)[O-])c1)c1ccccc1F
active: Potency [1] 19 µM
inactive: Potency [2] | Potency [3] | Potency [4] | outcome [5] | Potency [6] | max response [7] 18.1%

O=C(/C=C/c1ccc(O)c(O)c1)OCCc1ccccc1
inactive: Potency [1] | Potency [2] | Potency [3] | outcome [5] | Potency [6] | Potency [8]

O=C(Nc1cccc(C(=O)Nc2ccc(S(=O)(=O)O)c3cc(S(=O)(=O)O)cc(S(=O)(=O)O)c23)c1)Nc1cccc(C(=O)Nc2ccc(S(=O)(=O)O)c3cc(S(=O)(=O)O)cc(S(=O)(=O)O)c23)c1
83.4%: growth, % of control [12]
84.7%: parasite growth, % of DMSO control [9]
active: Potency [6] 22.4 µM
91.3%: parasite growth remaining, % of DMSO control (lower = more inhibition) [10]
inactive: Potency [1] | Potency [2] | Potency [3] | Potency [4] | Potency [8] | max response [7] -0.217%
111%: parasite growth, % of control (lower = inhibition) [11]

O=C1NC(=O)/C(=C/c2ccc3nccnc3c2)S1
inactive: Potency [1] | Potency [2] | Potency [3] | outcome [5] | Potency [6] | Potency [8] | max response [7] -5.45%

C[N+](C)(C)CCOP(=O)(O)OP(=O)([O-])OC[C@H]1O[C@@H](n2ccc(N)nc2=O)[C@H](O)[C@@H]1O
inactive: Potency [1] | Potency [2] | Potency [4] | outcome [5] | Potency [6] | Potency [8] | max response [7] 1.57% and 1.8% and 27.7%

OC[C@H]1O[C@@H](n2cnc3c(Nc4ccccc4)ncnc32)[C@H](O)[C@@H]1O
inactive: Potency [1] | Potency [2] | outcome [5] | Potency [6] | Potency [8] | max response [7] -5.57%

CCC1C(=O)OCC1Cc1cncn1C (stereo not given)
inactive: Potency [1] | Potency [2] | Potency [4] | outcome [5] | Potency [6] | Potency [8] | max response [7] -1.02% and -1.03% and -9.17%

CCCn1c(=O)c2[nH]c(-c3ccc(OCC(=O)NCCN)cc3)nc2n(CCC)c1=O
inactive: Potency [2] | Potency [3] | Potency [4] | outcome [5] | Potency [6] | Potency [8]

COC1=C(OC)C(=O)c2ccccc2C1=O
inactive: Potency [2] | Potency [3] | Potency [4] | outcome [5] | Potency [6] | Potency [8]
